A short description of the assay: HepG2 cell cytotoxicity, dose response, cytotoxicity control, plate reader, dry powder samples (AID 1159569).

Potency and affinity values are given separately. Records with an inconclusive call do not appear. Entries that show only a call come without a potency. Calls of active or inactive are those of the source. The rule behind the calls is not given here.

In the case of `CC(C)(C)[S@@](=O)N1Cc2cc(C(=O)N[C@@H]3CCN(Cc4ccccc4)C3)nc(-c3cccc(-c4cccnc4)c3)c2[C@H]1CCO`, the compound was classed as inactive.

Take `COc1cccc(S(=O)(=O)N(C)C[C@@H]2OCc3ccccc3-c3c(n(C)c4ccccc34)C(=O)N([C@H](C)CO)C[C@@H]2C)c1`: the call was inactive. For `C[C@@H]1CN([C@H](C)CO)C(=O)c2cc(/C=C/c3ccccc3)cnc2O[C@H]1CN(C)C(=O)NC1CCCCC1`, the compound was classed as inactive. With `CC(C)NC(=O)N1[C@@H](CO)[C@@H](c2ccccc2)C12CN(Cc1ccc(F)cc1)C2`, the outcome was inactive. On to `C[C@H]1CN([C@@H](C)CO)C(=O)c2c(c3ccccc3n2C)-c2ccccc2CO[C@@H]1CN(C)S(=O)(=O)c1ccc(F)cc1`, for which the result was inactive.

In the case of `COc1ccc2c3c([nH]c2c1)[C@H](CO)N(C(=O)C1CCOCC1)CC31CCN(Cc2nccs2)CC1`, the compound was called inactive. `C[C@H](CO)N1C[C@H](C)[C@H](CN(C)S(=O)(=O)c2ccc([N+](=O)[O-])cc2)OCc2ccccc2-c2c(n(C)c3ccccc23)C1=O`: the call was inactive. Then `OC[C@H]1[C@@H](c2ccc(-c3cccnc3)cc2)[C@@H]2CN(CC3CC3)CCCCN12`, with “inactive”; and `C[C@@H]1CN([C@H](C)CO)S(=O)(=O)c2ccc(C#Cc3ccccc3F)cc2O[C@H]1CN(C)C(=O)c1ccc2c(c1)OCO2`, with “inactive”. With `O=C(C1CCCC1)N1CC2(C1)[C@@H](c1ccccc1)[C@H](CO)N2Cc1ccc(Cl)cc1` the entry was “inactive”. On to `Cc1ccc(S(=O)(=O)N(C)C[C@H]2OCc3ccccc3-c3c(n(C)c4ccccc34)C(=O)N([C@H](C)CO)C[C@@H]2C)cc1`, for which the compound was called inactive. Turning to `COc1ccccc1NC(=O)Nc1ccc2c(c1)OC[C@@H](C)N(Cc1ccccc1Cl)C[C@@H](C)[C@H](OC)CN(C)C2=O`, the compound was called inactive. With `COc1ccc(C#Cc2ccc3c(c2)O[C@@H](CN(C)S(=O)(=O)c2ccccc2F)[C@@H](C)CN([C@H](C)CO)S3(=O)=O)cc1` the entry was “inactive”.

In the case of `O=C(C1CCCC1)N1CC(=O)N2[C@H](CO)[C@H](c3ccc(-c4cccnc4)cc3)[C@H]2C1`, the outcome was inactive. Regarding `C/C=C/c1ccc([C@H]2[C@@H](C#N)N(C(=O)NC3CCCC3)[C@@H]2CO)cc1`, the result was inactive. Then `CC(C)(C)[S@](=O)N1Cc2cc(C(=O)N[C@@H]3CCN(Cc4ccccc4)C3)nc(-c3cccc(-c4cccnc4)c3)c2[C@@H]1CCO`, with “inactive”.

On to `COCC#Cc1ccc(CC[C@H]2O[C@H]3CC[C@H](CO)O[C@H]3C[C@@H]2n2cc(C3CC3)nn2)cc1`, for which the call was inactive. As for `COc1ccc2c3c(n(C)c2c1)[C@@H](CO)N(C(=O)C1CCCC1)CC31CN(C(=O)Nc2cccc(F)c2)C1`, the result was inactive. Take `C[C@@H]1CN([C@H](C)CO)C(=O)c2cc(NC(=O)Nc3ccc(C(F)(F)F)cc3)ccc2O[C@H]1CN(C)C(=O)Nc1cccc2ccccc12`: the compound was called inactive. Consider `OC[C@H]1[C@H](c2ccccc2)C2(CN(Cc3ccccc3F)C2)N1Cc1ccccc1F`, for which the compound was classed as inactive.

Source of the values: PubChem BioAssay AID1159569 (Broad Institute, 2015).
